For 42 sequences, binding signal results are on record in article PMC6602471.

The full ranking holds about 1,300 sequences; the median of “log fluorescence intensity” is about 8.3, and the highest 2% start at about 12. This is one part of a sample in which the highest values are shown more often than they occur.

In the assay the target is T1, ETS1 (Homo sapiens, UniProt P14921 1-441).
T1 sequence: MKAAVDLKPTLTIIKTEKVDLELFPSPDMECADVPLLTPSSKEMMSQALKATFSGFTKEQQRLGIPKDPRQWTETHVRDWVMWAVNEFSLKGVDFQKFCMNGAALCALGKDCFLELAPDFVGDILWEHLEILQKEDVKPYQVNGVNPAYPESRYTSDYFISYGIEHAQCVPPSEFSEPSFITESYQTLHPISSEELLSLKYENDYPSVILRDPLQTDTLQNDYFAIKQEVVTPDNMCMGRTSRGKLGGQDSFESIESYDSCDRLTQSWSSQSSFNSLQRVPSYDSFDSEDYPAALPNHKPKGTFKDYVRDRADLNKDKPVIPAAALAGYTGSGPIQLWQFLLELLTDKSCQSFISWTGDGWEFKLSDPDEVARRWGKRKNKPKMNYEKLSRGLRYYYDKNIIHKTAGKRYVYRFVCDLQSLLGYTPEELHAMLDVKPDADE
Nature of the assay: custom PBM; custom protein-binding microarray; buffer, salt, pH and temperature not stated; high values mean tight binding. The note with it: dsDNA, one strand shown.
Consider “GGAAAAAGGCACAGGGTAACACCGGAAGTGGGCTTAGTCTTGATTCGCTTGACGCTGCTG”, for which the binding signal was 12.1 log fluorescence intensity. Under “CAGAAGTGTCGTAAACGTCGGATATCCGGTTCTTCTGTCTTGATTCGCTTGACGCTGCTG” stands 12.1 log fluorescence intensity; under “GGAAAAGGGCCCAGGGTAACACCGGAAGTGGGCTTAGTCTTGATTCGCTTGACGCTGCTG”, 11.8 log fluorescence intensity; under “GGGAAAAGGCCCAGGGTAACACCGGAAGTGGGCTTAGTCTTGATTCGCTTGACGCTGCTG”, 11.9 log fluorescence intensity. Under “GGAAAAAGGCCAAGGGTAACACCGGAAGTGGGCTTAGTCTTGATTCGCTTGACGCTGCTG” stands 12 log fluorescence intensity; under “GGAAAAAGGCCCCGGGTAACACCGGAAGTGGGCTTAGTCTTGATTCGCTTGACGCTGCTG”, 12.6 log fluorescence intensity; under “TCCGGCTACCAGCTCCACCCACTTCAAGCCTTGTAGGTCTTGATTCGCTTGACGCTGCTG”, 8.4 log fluorescence intensity. As for “TGTCGGGTAAGGGAATGTAGATCACGTGAATGTAAAGTCTTGATTCGCTTGACGCTGCTG”, the figure is 8.34 log fluorescence intensity; as for “GAGCATAGGACTTCTTCCCTGAAGCAATTGATAACCGTCTTGATTCGCTTGACGCTGCTG”, 8.32 log fluorescence intensity. Consider “CGGAAGTGTCGTAAACGTCGGATATCCGGTTTTTCTGTCTTGATTCGCTTGACGCTGCTG”, for which the binding signal is 11.9 log fluorescence intensity.

In the case of “GGGAAGTGTCGTAAACGTCGGATATCCGGTTCTTCTGTCTTGATTCGCTTGACGCTGCTG”, the binding signal is 11.9 log fluorescence intensity. In the case of “GGAAAAAGGCCCAGGGTGACACCGGAAGTGGGCTTAGTCTTGATTCGCTTGACGCTGCTG”, the binding signal is 11.8 log fluorescence intensity.

For the sequence “GTGTATAGGAACCCATCCAACACACGTGTTAAAATGGTCTTGATTCGCTTGACGCTGCTG”, the binding signal is 8.33 log fluorescence intensity. On to “GGCAAAAGGCCCAGGGTAACACCGGAAGTGGGCTTAGTCTTGATTCGCTTGACGCTGCTG”, for which the binding signal is 11.7 log fluorescence intensity. In the case of “AGGAAGTGTCGTAAACGTCGGATATCCGGTTCTTCTGTCTTGATTCGCTTGACGCTGCTG”, the binding signal was 12 log fluorescence intensity. Under “CGGAAGTGTCGTAAACGTCGGATATCCCGTTCTTCTGTCTTGATTCGCTTGACGCTGCTG” stands 8.7 log fluorescence intensity; under “GGAAAAAGGCCCAGGGTAACGCCGGAAGTGGGCTTAGTCTTGATTCGCTTGACGCTGCTG”, 10.7 log fluorescence intensity. As for “CGGAACTGTCGTAAACGTCGGATATCCGGTTCTTCTGTCTTGATTCGCTTGACGCTGCTG”, the figure is 11.8 log fluorescence intensity; as for “GGAAAAAGGCCCAGGGTAACACGGGAAGTGGGCTTAGTCTTGATTCGCTTGACGCTGCTG”, 8.49 log fluorescence intensity.

For “TAAAGGGAAGACGGTTGTAGTAGTTCCGGGTATTAAGTCTTGATTCGCTTGACGCTGCTG”, the binding signal was 8.81 log fluorescence intensity.

On to “TAAAGGGAAGACGGTTGTGGGAGTTCCGGGTATTAAGTCTTGATTCGCTTGACGCTGCTG”, for which the binding signal is 8.37 log fluorescence intensity. As for “TAAAGGGAAGACCGTTGTGGTAGTTCCGGGTATTAAGTCTTGATTCGCTTGACGCTGCTG”, the figure is 8.5 log fluorescence intensity. Under “CGGAAGTGTCGTAAACGTCGGATCTCCGGTTCTTCTGTCTTGATTCGCTTGACGCTGCTG” stands 8.47 log fluorescence intensity. As for “TAAAGGGAAGAGGGTTGTGGTAGTTCCGGGTATTAAGTCTTGATTCGCTTGACGCTGCTG”, the figure is 8.6 log fluorescence intensity; as for “ACTGCTGCGGTGCATACCCCACCGGATGTGACCCCGGTCTTGATTCGCTTGACGCTGCTG”, 10.4 log fluorescence intensity; as for “CAGAATAGGACTTCTTCCCTGAAGCAATTGATAACCGTCTTGATTCGCTTGACGCTGCTG”, 8.33 log fluorescence intensity. Take “CGGAAGTGTCGTAAACGTCGGTTATCCGGTTCTTCTGTCTTGATTCGCTTGACGCTGCTG”: the binding signal is 9.21 log fluorescence intensity. “GCTGCTGCGGTGCATACACCACCGGATGTGACCCCGGTCTTGATTCGCTTGACGCTGCTG”: the binding signal was 10.2 log fluorescence intensity. With “CACAATTTTTATAGTAATGTAGCACGCGTAACTCCTGTCTTGATTCGCTTGACGCTGCTG”, the binding signal is 8.41 log fluorescence intensity. As for “GGAAAAAGGCCCAGGGTAACACCGGAAGTGGGGTTAGTCTTGATTCGCTTGACGCTGCTG”, the figure is 12 log fluorescence intensity; as for “CGGAAGTGTCGTAAACGTCGGATATCCGGTTATTCTGTCTTGATTCGCTTGACGCTGCTG”, 12.1 log fluorescence intensity; as for “CGGAAGTGTCGTAAACGTCGGACATCCGGTTCTTCTGTCTTGATTCGCTTGACGCTGCTG”, 12.6 log fluorescence intensity. Under “CAGCATAGGACTTCTTCCCTGAAGGAATTGATAACCGTCTTGATTCGCTTGACGCTGCTG” stands 8.32 log fluorescence intensity. Under “TCCTGCTACCAGCTCCACCCACTTCAGGCCTTGTAGGTCTTGATTCGCTTGACGCTGCTG” stands 8.42 log fluorescence intensity; under “CGGAAGTGTCGTAAACGGCGGATATCCGGTTCTTCTGTCTTGATTCGCTTGACGCTGCTG”, 12.4 log fluorescence intensity; under “CGGAAGTGTCGTAAACGTCGGATATCCGGTTCGTCTGTCTTGATTCGCTTGACGCTGCTG”, 11.9 log fluorescence intensity.

Consider “CTGGGACTTGACCCGACTCTGCCACGTGGGTCGTTTGTCTTGATTCGCTTGACGCTGCTG”, for which the binding signal is 8.49 log fluorescence intensity. As for “GGAAAAAGGCCGAGGGTAACACCGGAAGTGGGCTTAGTCTTGATTCGCTTGACGCTGCTG”, the binding signal was 12 log fluorescence intensity. Consider “GGAAAAAGGCCCAGTGTAACACCGGAAGTGGGCTTAGTCTTGATTCGCTTGACGCTGCTG”, for which the binding signal was 12 log fluorescence intensity. As for “GGAAAAAGGCCCAGGCTAACACCGGAAGTGGGCTTAGTCTTGATTCGCTTGACGCTGCTG”, the figure is 12.1 log fluorescence intensity; as for “CGGAAGTGTCGTAAACTTCGGATATCCGGTTCTTCTGTCTTGATTCGCTTGACGCTGCTG”, 11.9 log fluorescence intensity. As for “CGGAAGTGTCGTAAACGTCGGATATCCGGTTCTCCTGTCTTGATTCGCTTGACGCTGCTG”, the figure is 11.8 log fluorescence intensity.
